# Source: PubChem BioAssay
# JMJD2A Tudor: JMJD2A Tudor domain (human) inhibition; AlphaScreen JMJD2A-Tudor / H3K4me3 peptide binding; O75164; Potency, µM (series often up to 114 µM), most hits filed as inhibitors; AID 504339; actives 4.4% (n = 390,000); also: nearly all actives have a fitted effect of over 50% in size
# HP1b chromo inh: blocks HP1-beta chromodomain binding to methylated histone tails | actives 0.56% (n = 390,000) | AlphaScreen HP1-beta / biotin-H3K9me3 peptide binding | Potency, µM (series often up to 114 µM), actives largely listed as inhibitors; also: nearly all actives have a fitted effect of over 70% in size
# Target sequence (P83916 whole entry, looked up): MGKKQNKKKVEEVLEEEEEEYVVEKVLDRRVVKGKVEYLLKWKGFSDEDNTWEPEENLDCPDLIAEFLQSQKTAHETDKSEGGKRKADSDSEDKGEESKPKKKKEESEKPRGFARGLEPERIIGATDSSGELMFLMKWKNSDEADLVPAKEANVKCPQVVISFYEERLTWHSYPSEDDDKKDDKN
#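 HP1-beta protein (50 nM final) preincubated 30 min at room temperature with biotinylated H3(1-18)K9me3 peptide (50 nM) in PBS pH 7.4, 0.01% Tween-20, then compound added for 30 min. AlphaScreen streptavidin donor/nickel chelate acceptor beads (10 ug/mL final), 30 min dark, luminescence read.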
# BAZ2B inh: blocks human BAZ2B; Q9UIF8; AlphaScreen BAZ2B-H3K14Ac peptide displacement; Potency, µM (series often up to 114 µM), hits mostly inhibitors; actives 4.4% (n = 360,000); AID 504333; also: nearly all actives have a fitted effect of over 60% in size
#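 AlphaScreen luminescence quantifies BAZ2B engagement of H3K14Ac peptide; the protein and biotinylated peptide are both at 50 nM final, buffer PBS pH 7.4 with 0.01% Tween-20, all steps at room temperature.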
# L3MBTL1 inh: L3MBTL1 (human) inhibition | Potency, µM (series often up to 57.1 µM), usual class: inhibitors | actives 0.66% (n = 230,000) | AlphaScreen L3MBTL1–H3K9me1 peptide binding; also: nearly all actives have a fitted effect of over 60% in size
#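 First, the protein-peptide complex forms for 30 min at room temperature (L3MBTL1 50 nM, biotinylated H3K9me1 peptide 75 nM). Next, compounds are pin-transferred and incubated 30 min. Finally, AlphaScreen beads are added and read after 30 min.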
# G9a inh: G9a (human) methyltransferase inhibition. actives 8.8% (n = 350,000). Q96KQ7. G9a H3K9 monomethylation, AlphaScreen, 2 h. Potency, µM (top dose mostly 102 µM), hits mostly inhibitors; also: nearly all actives have a fitted effect of over 75% in size
# Target sequence (Q96KQ7 913-1193 limits assumed): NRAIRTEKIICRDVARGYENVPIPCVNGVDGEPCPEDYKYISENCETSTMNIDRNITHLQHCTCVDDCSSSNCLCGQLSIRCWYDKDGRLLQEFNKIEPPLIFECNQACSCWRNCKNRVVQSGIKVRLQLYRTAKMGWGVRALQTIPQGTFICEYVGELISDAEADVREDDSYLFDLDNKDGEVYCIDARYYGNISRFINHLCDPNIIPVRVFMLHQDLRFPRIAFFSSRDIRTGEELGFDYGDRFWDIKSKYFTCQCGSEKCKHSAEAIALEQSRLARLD
#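 Signal arises when biotinylated H3K9 peptide, once monomethylated, bridges streptavidin donor and antibody-captured acceptor beads. Enzyme at 20 nM was preincubated 15 min with test compounds; peptide 500 nM and SAM 20 uM then reacted for 2 h.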
# Hits are given with their value; – = inactive; ? = inconclusive; · = no result given; [ ] = dose if it differs, or a comment. A selection: hits, their analogues and other compounds. The true share with any hit is near 11%. Calls follow the shape of the dose curve; as a rule, active = well fitted inhibition curve with a large enough effect; inconclusive = small, poorly fitted or top-dose-only effect; inactive = no such curve, though single readings can be large or run the other way.
SMILES,JMJD2A Tudor,HP1b chromo inh,BAZ2B inh,L3MBTL1 inh,G9a inh
CCOC(=O)c1cc2c(C)n(-c3ccc(OCC)cc3)c(C)c2ccc1=O,?,?,50.1µM,–,·
O=C(CSc1nc(-c2ccccc2)ns1)N1CCOCC1,–,–,–,·,8.9µM
O=C(NC1CCN(Cc2ccccc2)CC1)c1ccc(Cn2c(=S)[nH]c3ccc(N4CCOCC4)cc3c2=O)cc1,–,–,?,·,–
CC(=O)c1ccc(NC(=O)CNCC(c2ccccc2)N(C)C)cc1 (stereo not drawn),2.82µM,–,–,–,14.1µM
Cc1cc(N)c2cc(NC(=O)/C=C/c3ccccc3Cl)ccc2n1,63.1µM,–,?,–,25.1µM
Clc1ccc(N2CCN(Cc3ccco3)CC2)cc1,1.8µM,?,50µM,–,5µM
CC(C)(C)c1ccc(-c2noc(CCC(=O)Nc3cccc(Cl)c3)n2)cc1,–,–,–,·,?
COc1cccc(-c2cn3c(n2)sc2cc(C(=O)NCc4ccccc4F)ccc23)c1,–,–,–,·,–
CCCCCCC(=O)N(O)C1CC(=O)N(c2ccc(Cl)cc2)C1=O (stereo not drawn),31.6µM,39.8µM,–,–,·
O=C(C/C=N\OCc1ccc([N+](=O)[O-])cc1)Nc1ccc(Cl)cc1,–,–,–,–,–
CC(C)c1ccc(NC2CCCN(C(=O)c3cccnc3)C2)cc1 (stereo not drawn),–,–,–,·,79µM
COc1nccnc1NS(=O)(=O)c1ccc(NC(=O)c2cccc(C)c2)cc1,–,–,79.4µM,–,·
COc1cc(-c2nnc(SCC(=O)N3CCOCC3)o2)cc(OC)c1OC,–,–,–,·,40µM
COc1cc2[nH]c(=S)nc(NCCc3ccc(S(N)(=O)=O)cc3)c2cc1OC,–,–,–,–,13µM
COc1ccc(OC)c(Nc2nc(NCc3ccco3)nc(N)c2[N+](=O)[O-])c1,–,–,–,·,·
CCOc1ccc2nc3cc(N=Nc4ccc(N)nc4N)ccc3c(N)c2c1,56.2µM,?,·,·,·
O=C(CC(c1ccccc1)c1ccccc1)Nc1ccc(Cl)cn1,–,–,–,·,–
Cc1nnc(NC2=NCCC2)o1,–,–,79.4µM,–,–[12.7 µM]
Cc1nc(C)c(-c2csc(Nc3ccc(N)cc3)n2)s1,50µM,?,28µM,–,40µM
O=C1/C(=C/c2ccccc2F)SC(=S)N1CC(=O)N1CCCCC1c1cccnc1 (stereo not drawn),–,–,?,·,5.01µM
CC1CCCC2(C1)NC(=S)c1c(sc3c1CCCC3)N2 (stereo not drawn),79µM,?,?,·,8.9µM
Clc1ccc(C2Nc3cccc4cccc(c34)N2)cc1,?,–,?,–,35µM
Clc1ccc(OCCOCCOc2cccc3cccnc23)c(Br)c1,–,–,–,–,–
N#Cc1nc(COc2ccccc2)oc1N1CCC(Cc2ccccc2)CC1,–,?,?,–,12.6µM
CCOc1ccccc1C1C(C(=O)Nc2ccccc2)=C(C)Nc2c(C(=O)Nc3ccc(F)cc3)cnn21 (stereo not drawn),–,–,–,·,–
SMILES,JMJD2A Tudor,HP1b chromo inh,BAZ2B inh,L3MBTL1 inh,G9a inh
COc1ccc(CNCc2c(C(=O)O)c(C)n(Cc3ccccc3C)c2C)c(OC)c1,–,–,?,·,–
Cc1cc(/C=N/Nc2nc(N3CCOCC3)nc(N3CCOCC3)n2)c(C)n1-c1ccccc1,?,?,·,·,–
Cc1ccc(C(c2c(O)nc3n(c2=O)CCS3)c2c(O)nc3n(c2=O)CCS3)cc1,–,–,–,–,10µM
COc1ccc2nc(/N=C\N(C)C)sc2c1,–,?,56µM,–,?
COc1ccc(CCNc2ncnc3c2c(-c2ccccc2)cn3-c2cccc(Cl)c2)cc1OC,–,–,–,·,–
OCCN1CCN(Cc2cccc(Oc3ccc(Cl)cc3)c2)CC1,–,–,?,–,?
CN(C)c1ccc(C(=O)OCC#CCSc2nnc(-c3cccc4ccccc34)o2)cc1,–,–,–,–,–[12.7 µM]
CCN(CC)c1ccc(CNc2ccc(Br)cn2)cc1,?,–,22µM,–,?
O=C(C1=C(O)C(=O)N(Cc2ccco2)C1c1cccnc1)c1cc2ccccc2o1 (stereo not drawn),?,–,–,·,?
Cc1cc(NC(=O)CCC(=O)N(CC(=O)NC2CCCC2)Cc2ccc3c(c2)OCO3)no1,–,–,–,–,50.1µM
NS(=O)(=O)c1ccc(CNC(=S)Nc2ccc(Cl)c(Cl)c2)cc1,–,–,–,·,45µM
CCOc1cc(C(N)=O)cc(OCC)c1OCC,–,–,–,–,–[12.7 µM]
Cc1cccc(-c2nsc(SCC(=O)Nc3ccc4c(c3)OCO4)n2)c1,–,–,–,–,–
Cc1ccc(CN(C)C(=O)C2CCCN2C(=O)c2cccs2)o1 (stereo not drawn),–,–,–,–,44.7µM
COc1cc(-c2cc3n(C)c(C)c(CCC(=O)NC4CCC(C)CC4)c(=O)n3n2)cc(OC)c1OC (stereo not drawn),–,–,–,·,–
COc1cccc(-c2ccc3ncnc(N4CCNCC4)c3c2)c1,·,·,·,·,–[0.501 µM]
CCn1c(=O)c2c(nc3n2CCN3c2ccc(OC)cc2)n(C)c1=O,–,–,–,·,–
CCOc1ccc(CN2CCNC(=O)C2CC(=O)NC2CCOCC2)cc1 (stereo not drawn),–,–,–,·,–
CCOC(=O)c1cc(-c2ccc(C)cc2)nn1Cc1ccccc1,–,–,·,·,–
Cc1nnc(NC(=O)c2ccc(S(=O)(=O)N3CCCCC3C)cc2)o1 (stereo not drawn),?,–,–,·,·
COc1ccc(CNC(=O)COc2ccc(F)cc2)cc1,–,–,–,–,–
CS(=O)(=O)c1cccc(-c2nnc(NC(=O)c3ccc4ncsc4c3)o2)c1,?,–,–,–,?
O=C(CSc1nc2c(cnn2-c2ccccc2)c(=O)[nH]1)N1CCOCC1,–[11.4 µM],–,–,–,–[0.0925 µM]
CN1C(C(=O)c2ccccc2)=C(NC(=O)c2ccc(F)cc2)c2ccccc2S1(=O)=O,–,–,–,·,–
Cc1cccc(N(C)C(=O)C2CCC(CNS(=O)(=O)c3cccc4nsnc34)CC2)c1 (stereo not drawn),–,–,–,·,–
O=c1c(C=Nc2cccc(C(F)(F)F)c2)c[nH]n1-c1cccc(Cl)n1,39.8µM,–,?,–,50.1µM
O=[N+]([O-])c1cccc(N=Nc2ccc(O)cc2O)c1,?,–,·,·,·
Cc1nc2ccc(C(=O)O)cc2c2c1CC(CN)O2 (stereo not drawn),?,–,–,–,79µM
COc1cc(/C=C/C(=O)OCC(=O)Nc2ccc(NC(C)=O)cc2)cc(S(=O)(=O)N2CCc3ccccc32)c1OC,–,–,·,–,–
CCOc1ccc(NCc2cccn2-c2nnc(N3CCC(C(=O)NCCCN4CCCCC4CC)CC3)s2)cc1 (stereo not drawn),28µM,–,?,·,50µM
